Results: PubChem BioAssay
Where “and” joins values, the source holds several entries; their conditions need not be identical. Equal values may be shown once. Where a structure was tested more than once in an assay, its records may differ in their call. Calls of active or inactive are those of the source.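 The calls were made as follows, unless noted: active = normalized viability below 100% at a tested concentration; inactive = the rest.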

Columns and labels:
[1] = sensitizers of A549 cells to miR-34 induction, primary screen, imaging, A549 dox-inducible miR-34, nuclei and caspase counts (AID 1347080;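 active = compounds whose cell count with miR-34 switched on is under 0.7 times the count with it off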); details: A549 miR-34 inducible, Hoechst nuclei count, 48 h
[2] = survival rescue of mitochondrial mutant cells in low glucose, primary screen, MELAS cybrids, Rieske KO mouse fibroblasts, CellTiter-Glo (AID 1508586;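 active = mean z-score across replicates of 1.96 or higher in either the MELAS or the Rieske mutant cell line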;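 also: z relative to plate mean and SD of compound and empty wells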)
[3] = ovarian cancer cell viability with rucaparib, profiling panel, oncology-focused library, rucaparib conditional (AID 1508598); details: patient-derived ovarian cancer cells, CellTiter-Glo viability, 144 h, stronger effect = lower value
[4] = stronger effect = lower value, cell number ratio, induced over uninduced
[5] = measured here: relative caspase fold change +Dox/-Dox
[6] = measured here: total cells with miR-34 induction, stronger effect = lower value
[7] = measured here: total cells without miR-34 induction
[8] = MELAS cybrid survival, CellTiter-Glo 48 h, stronger effect = higher value
[9] = Rieske KO mouse fibroblast survival, CellTiter-Glo 72 h
[10] = at 0.000305 µM, OCI-C5x cells, with rucaparib 10 µM, 100% = cells with rucaparib alone
[11] = at 0.000305 µM, OCI-C5x cells, without rucaparib
[12] = at 0.000305 µM, OCI-P5x cells, with rucaparib 20 µM, 100% = cells with rucaparib alone
[13] = at 0.000305 µM, OCI-P5x cells, without rucaparib
[14] = at 0.00122 µM, OCI-C5x cells, with rucaparib 10 µM, 100% = cells with rucaparib alone
[15] = at 0.00122 µM, OCI-C5x cells, without rucaparib
[16] = at 0.00122 µM, OCI-P5x cells, with rucaparib 20 µM, 100% = cells with rucaparib alone
[17] = at 0.00122 µM, OCI-P5x cells, without rucaparib
[18] = at 0.00488 µM, OCI-C5x cells, with rucaparib 10 µM, 100% = cells with rucaparib alone
[19] = at 0.00488 µM, OCI-C5x cells, without rucaparib
[20] = at 0.00488 µM, OCI-P5x cells, with rucaparib 20 µM, 100% = cells with rucaparib alone
[21] = at 0.00488 µM, OCI-P5x cells, without rucaparib
[22] = at 0.0195 µM, OCI-C5x cells, with rucaparib 10 µM, 100% = cells with rucaparib alone
[23] = at 0.0195 µM, OCI-C5x cells, without rucaparib
[24] = at 0.0195 µM, OCI-P5x cells, with rucaparib 20 µM, 100% = cells with rucaparib alone
[25] = at 0.0195 µM, OCI-P5x cells, without rucaparib
[26] = at 0.0781 µM, OCI-C5x cells, with rucaparib 10 µM, 100% = cells with rucaparib alone
[27] = at 0.0781 µM, OCI-C5x cells, without rucaparib
[28] = at 0.0781 µM, OCI-P5x cells, with rucaparib 20 µM, 100% = cells with rucaparib alone
[29] = at 0.0781 µM, OCI-P5x cells, without rucaparib
[30] = at 0.313 µM, OCI-C5x cells, with rucaparib 10 µM, 100% = cells with rucaparib alone
[31] = at 0.313 µM, OCI-C5x cells, without rucaparib
[32] = at 0.313 µM, OCI-P5x cells, with rucaparib 20 µM, 100% = cells with rucaparib alone
[33] = at 0.313 µM, OCI-P5x cells, without rucaparib
[34] = at 1.25 µM, OCI-C5x cells, with rucaparib 10 µM, 100% = cells with rucaparib alone
[35] = at 1.25 µM, OCI-C5x cells, without rucaparib
[36] = at 1.25 µM, OCI-P5x cells, with rucaparib 20 µM, 100% = cells with rucaparib alone
[37] = at 1.25 µM, OCI-P5x cells, without rucaparib
[38] = at 5 µM, OCI-C5x cells, with rucaparib 10 µM, 100% = cells with rucaparib alone
[39] = at 5 µM, OCI-C5x cells, without rucaparib
[40] = at 5 µM, OCI-P5x cells, with rucaparib 20 µM, 100% = cells with rucaparib alone
[41] = at 5 µM, OCI-P5x cells, without rucaparib

Question: For `COc1cc(Br)c(Nc2nc(-c3c(C)nc4ncccn34)cs2)c(Br)c1`, which fold change [1, 4] is on record?
Answer: 1.04 (inactive) and 0.88 (inactive)

Question: And the fold change [1, 5]?
Answer: 0.552 and 0.466

Question: And the cell count [1, 6]?
Answer: 1800 and 1730

Question: What about the cell count [1, 7] of the same compound?
Answer: 1740 and 1960

Question: And the z-score [2, 8]?
Answer: 2.29 (active) and 1.89 (inactive)

Question: What about the z-score [2, 9] of the same compound?
Answer: 0.545 and -1.29

Question: What about the viability [3, 10] of the same compound?
Answer: 125% (inactive)

Question: What about the viability [3, 11] of the same compound?
Answer: 110% (inactive)

Question: What about the viability [3, 12] of the same compound?
Answer: 95.1% (active)

Question: And the viability [3, 13]?
Answer: 90.4% (active)

Question: And the viability [3, 14]?
Answer: 131% (inactive)

Question: And the viability [3, 15]?
Answer: 111% (inactive)

Question: And the viability [3, 16]?
Answer: 94.4% (active)

Question: And the viability [3, 17]?
Answer: 96.8% (active)

Question: What about the viability [3, 18] of the same compound?
Answer: 131% (inactive)

Question: What about the viability [3, 19] of the same compound?
Answer: 109% (inactive)

Question: And the viability [3, 20]?
Answer: 100% (inactive)

Question: And the viability [3, 21]?
Answer: 95.9% (active)

Question: What about the viability [3, 22] of the same compound?
Answer: 135% (inactive)

Question: What about the viability [3, 23] of the same compound?
Answer: 110% (inactive)

Question: And the viability [3, 24]?
Answer: 101% (inactive)

Question: What about the viability [3, 25] of the same compound?
Answer: 102% (inactive)

Question: And the viability [3, 26]?
Answer: 136% (inactive)

Question: What about the viability [3, 27] of the same compound?
Answer: 111% (inactive)

Question: What about the viability [3, 28] of the same compound?
Answer: 101% (inactive)

Question: What about the viability [3, 29] of the same compound?
Answer: 98.6% (active)

Question: What about the viability [3, 30] of the same compound?
Answer: 118% (inactive)

Question: What about the viability [3, 31] of the same compound?
Answer: 108% (inactive)

Question: What about the viability [3, 32] of the same compound?
Answer: 100% (inactive)

Question: What about the viability [3, 33] of the same compound?
Answer: 100% (inactive)

Question: What about the viability [3, 34] of the same compound?
Answer: 122% (inactive)

Question: And the viability [3, 35]?
Answer: 115% (inactive)

Question: And the viability [3, 36]?
Answer: 78.1% (active)

Question: What about the viability [3, 37] of the same compound?
Answer: 97.5% (active)

Question: And the viability [3, 38]?
Answer: 129% (inactive)

Question: And the viability [3, 39]?
Answer: 140% (inactive)

Question: And the viability [3, 40]?
Answer: 30.8% (active)

Question: What about the viability [3, 41] of the same compound?
Answer: 19% (active)

Question: Which fold change [1, 4] does the source give for `OCCn1cc(-c2ccc3c(c2)CCC3=NO)c(-c2ccncc2)n1` here?
Answer: 1.01 (inactive)

Question: What about the fold change [1, 5] of the same compound?
Answer: 0.852

Question: And the cell count [1, 6]?
Answer: 7830

Question: What about the cell count [1, 7] of the same compound?
Answer: 7730

Question: What about the z-score [2, 8] of the same compound?
Answer: -0.459 (inactive)

Question: What about the z-score [2, 9] of the same compound?
Answer: 0.407

Question: What about the viability [3, 10] of the same compound?
Answer: 116% (inactive)

Question: What about the viability [3, 11] of the same compound?
Answer: 107% (inactive)

Question: What about the viability [3, 12] of the same compound?
Answer: 91.8% (active)

Question: And the viability [3, 13]?
Answer: 92.8% (active)

Question: And the viability [3, 14]?
Answer: 114% (inactive)

Question: What about the viability [3, 15] of the same compound?
Answer: 113% (inactive)

Question: And the viability [3, 16]?
Answer: 103% (inactive)

Question: What about the viability [3, 17] of the same compound?
Answer: 92.9% (active)

Question: What about the viability [3, 18] of the same compound?
Answer: 120% (inactive)

Question: And the viability [3, 19]?
Answer: 92.1% (active)

Question: And the viability [3, 20]?
Answer: 103% (inactive)

Question: What about the viability [3, 21] of the same compound?
Answer: 101% (inactive)

Question: What about the viability [3, 22] of the same compound?
Answer: 116% (inactive)

Question: And the viability [3, 23]?
Answer: 121% (inactive)

Question: And the viability [3, 24]?
Answer: 102% (inactive)

Question: What about the viability [3, 25] of the same compound?
Answer: 101% (inactive)

Question: What about the viability [3, 26] of the same compound?
Answer: 115% (inactive)

Question: What about the viability [3, 27] of the same compound?
Answer: 122% (inactive)

Question: What about the viability [3, 28] of the same compound?
Answer: 99% (active)

Question: And the viability [3, 29]?
Answer: 103% (inactive)

Question: What about the viability [3, 30] of the same compound?
Answer: 118% (inactive)

Question: And the viability [3, 31]?
Answer: 125% (inactive)

Question: And the viability [3, 32]?
Answer: 95.5% (active)

Question: What about the viability [3, 33] of the same compound?
Answer: 93.7% (active)

Question: And the viability [3, 34]?
Answer: 118% (inactive)

Question: And the viability [3, 35]?
Answer: 131% (inactive)

Question: And the viability [3, 36]?
Answer: 90.7% (active)

Question: What about the viability [3, 37] of the same compound?
Answer: 96.5% (active)

Question: What about the viability [3, 38] of the same compound?
Answer: 124% (inactive)

Question: And the viability [3, 39]?
Answer: 137% (inactive)

Question: And the viability [3, 40]?
Answer: 88.8% (active)

Question: What about the viability [3, 41] of the same compound?
Answer: 98% (active)

Question: What does the source list for `CC(=O)O[C@@]1(C(C)=O)CC[C@H]2[C@@H]3C=C(Cl)C4=CC(=O)C5CC5[C@]4(C)[C@@H]3CC[C@@]21C` (stereo partly specified)?
Answer: fold change [1, 4]: 0.94 (inactive); fold change [1, 5]: 0.713; cell count [1, 6]: 7720; cell count [1, 7]: 8210; z-score [2, 8]: -0.351 (inactive); z-score [2, 9]: 0.528

Question: What does the source list for `CCc1c2c(nc3ccc(OC(=O)N4CCC(N5CCCCC5)CC4)cc13)-c1cc3c(c(=O)n1C2)COC(=O)[C@@]3(O)CC`?
Answer: fold change [1, 4]: 1.02 (inactive); fold change [1, 5]: 1.54; cell count [1, 6]: 2060; cell count [1, 7]: 2030; z-score [2, 8]: 0.2 (inactive); z-score [2, 9]: -0.798; viability [3, 10]: 115% (inactive); viability [3, 11]: 112% (inactive); viability [3, 12]: 119% (inactive); viability [3, 13]: 112% (inactive); viability [3, 14]: 114% (inactive); viability [3, 15]: 118% (inactive); viability [3, 16]: 112% (inactive); viability [3, 17]: 114% (inactive); viability [3, 18]: 119% (inactive); viability [3, 19]: 118% (inactive); viability [3, 20]: 106% (inactive); viability [3, 21]: 107% (inactive); viability [3, 22]: 117% (inactive); viability [3, 23]: 110% (inactive); viability [3, 24]: 108% (inactive); viability [3, 25]: 103% (inactive); viability [3, 26]: 112% (inactive); viability [3, 27]: 106% (inactive); viability [3, 28]: 104% (inactive); viability [3, 29]: 106% (inactive); viability [3, 30]: 83.7% (active); viability [3, 31]: 99.6% (active); viability [3, 32]: 88.2% (active); viability [3, 33]: 88.7% (active); viability [3, 34]: 64.4% (active); viability [3, 35]: 62.8% (active); viability [3, 36]: 48.7% (active); viability [3, 37]: 37.8% (active); viability [3, 38]: 35.7% (active); viability [3, 39]: 29.9% (active); viability [3, 40]: 23.9% (active); viability [3, 41]: 13.4% (active)

Question: What does the source list for `COC(=O)C1C(O)CC[C@H]2CN3CCc4c([nH]c5ccccc45)[C@@H]3C[C@H]12` (stereo partly specified)?
Answer: fold change [1, 4]: 0.892 (inactive); fold change [1, 5]: 0.762; cell count [1, 6]: 8840; cell count [1, 7]: 9910; z-score [2, 8]: -0.303 (inactive); z-score [2, 9]: 0.721
